We go through four compounds from PubChem BioAssay (EPA / NIEHS).

Calls of active or inactive are those of the source. How the source made its calls: active means hit-call score of the fitted dose curve at least 0.9, where 1 is the maximum; inactive means score below 0.9.

Assay [1] is described as follows: ATG_M_61_CIS: Attagene CIS-FACTORIAL HepG2 Assay for M61 Transcription Factor (Internal Marker) (AID 2282937). The conditions noted are these: HepG2 Attagene CIS-FACTORIAL M61 internal marker reporter; actives raise or lower the signal. The method, boiled down:
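Fluorescence from labelled cDNA fragments, separated by capillary electrophoresis, quantifies reporter induction. HepG2 cells bearing transiently transfected cis-promoter MRTUs were incubated with test chemical for 24 h; DMSO defined baseline for gain/loss fitting.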

A short description of assay [2]: ATG_EGR_CIS: Attagene CIS-FACTORIAL HepG2 Assay for human Early Growth Response 1 (EGR1) (AID 2282938). The conditions noted are these: HepG2 Attagene CIS-FACTORIAL EGR reporter mRNA; actives raise or lower the signal. The gist of the method:
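Cell-based multiplex transcription assay: HepG2 carrying transfected cis-element reporter units, 24 h chemical treatment. Fluorescence from capillary electrophoresis of RT-PCR products gives mRNA levels; fitting is bidirectional relative to DMSO.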

The nature of assay [3]: ATG_M_19_CIS: Attagene CIS-FACTORIAL HepG2 Assay for M19 Transcription Factor (Internal Marker) (AID 2282939). The conditions noted are these: HepG2 Attagene CIS-FACTORIAL M19 internal marker reporter; actives raise or lower the signal. The gist of the method:
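Signals come from fluorescence of labelled reporter-specific PCR fragments resolved by capillary electrophoresis, following 24 h treatment of HepG2 cells transfected with cis-promoter reporter units; activity was fitted in both directions relative to DMSO.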

Assay [4] in a line: ATG_ERE_CIS: Attagene CIS-FACTORIAL HepG2 Assay for Estrogen Response Element (ERE) (AID 2282940). The conditions noted are these: HepG2 ERE cis-reporter, Attagene RNA transcript; actives raise or lower the signal. The gist of the method:
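Fluorescence of capillary-separated, FAM-labelled reporter cDNA fragments indicates reporter mRNA levels in HepG2 cells exposed to chemicals for 24 h. Transient transfection with cis-regulated units; data fitted in both directions against DMSO.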

A short description of assay [5]: ATG_Ets_CIS: Attagene CIS-FACTORIAL HepG2 Assay for human Erythroblast Transformation Specific (ETS) (AID 2282941). The conditions noted are these: HepG2 ETS cis-reporter transcription, actives raise or lower the signal. The gist of the method:
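HepG2 cells transiently transfected with cis-promoter reporter transcription units were dosed for 24 h; reporter mRNA was measured by RT-PCR, 6-FAM primer extension, HpaI digestion and capillary electrophoresis, with bidirectional fitting against DMSO baseline.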

The nature of assay [6]: ATG_FoxO_CIS: Attagene CIS-FACTORIAL HepG2 Assay for human Forkhead box O (FoxO) (AID 2282943). The conditions noted are these: HepG2 Attagene cis-reporter, FoxO element, mRNA; actives raise or lower the signal. The method, boiled down: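 Read-out: fluorescence of 6-FAM-labelled reporter cDNA fragments resolved by capillary electrophoresis. Transiently transfected HepG2 cells were dosed for 24 h; activity fitted in both directions relative to DMSO controls.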

Assay [7] can be described thus: ATG_GATA_CIS: Attagene CIS-FACTORIAL HepG2 Assay for human GATA Binding Protein (AID 2282944). The conditions noted are these: HepG2 GATA cis-element reporter, Attagene multiplex mRNA; actives raise or lower the signal. The gist of the method:
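After transfecting HepG2 cells with multiple cis-regulated reporter units, chemicals are dosed for 24 h; isolated RNA undergoes RT-PCR and fluorescent labeling before capillary electrophoresis, with activity expressed against DMSO.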

The nature of assay [8]: ATG_GLI_CIS: Attagene CIS-FACTORIAL HepG2 Assay for human Zinc Finger Protein GLI1 (AID 2282945). The conditions noted are these: HepG2, Attagene cis-factorial reporter mRNA, GLI element; actives raise or lower the signal. The gist of the method:
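Transiently transfected HepG2 cells report endogenous transcription factor activity via cis-element-driven reporter units. After 24 h compound exposure, reporter mRNA was measured by RT-PCR with capillary electrophoresis; bidirectional fitting against DMSO baseline.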

Assay [9] addresses Bile acid receptor (Homo sapiens) (UniProt Q96RI1). Put plainly: ATG_IR1_CIS: Attagene CIS-FACTORIAL HepG2 Assay for human Nuclear Receptor Subfamily 1 Group H Member 4 (NR1H4), IR1 submotif (AID 2282946). The conditions noted are these: IR1 reporter transcription, actives raise or lower the signal. The gist of the method:
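HepG2 cells transiently transfected with multiple cis-promoter-driven reporter units to measure endogenous transcription factor activity; 24 h exposure. Reporter mRNA read by RT-PCR, FAM labelling, HpaI digestion and capillary electrophoresis. Bidirectional fit versus DMSO.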

Assay [10] is described as follows: ATG_M_32_CIS: Attagene CIS-FACTORIAL HepG2 Assay for M32 Transcription Factor (Internal Marker) (AID 2282949).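 Further: background control marker of the multiplexed CIS panel rather than a real target.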 The conditions noted are these: HepG2 Attagene cis-factorial M32 reporter, mRNA; actives raise or lower the signal. The gist of the method: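 HepG2 cells transiently transfected with multiplexed cis-regulated reporter units, dosed 24 h. Reporter mRNA quantified by RT-PCR, 6-FAM labelling, HpaI digestion and capillary electrophoresis; bidirectional fit vs DMSO.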

Assay [11] can be described thus: ATG_M_06_CIS: Attagene CIS-FACTORIAL HepG2 Assay for M06 Transcription Factor (Internal Marker) (AID 2282950). The conditions noted are these: HepG2 Attagene CIS-FACTORIAL M06 internal marker reporter; actives raise or lower the signal. The method, boiled down:
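HepG2 liver cells, 24 h exposure. Reporter transcripts from transfected cis-element constructs quantified by RT-PCR/capillary electrophoresis fluorescence. Bidirectional curve fit against DMSO.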

Assay [12] addresses Hypoxia-inducible factor 1-alpha (Homo sapiens) (UniProt Q16665). Put plainly: ATG_HIF1a_CIS: Attagene CIS-FACTORIAL HepG2 Assay for human Hypoxia Inducible Factor 1 (HIF1A) (AID 2282951). The conditions noted are these: HepG2 Attagene cis-factorial HIF1a reporter transcription; actives raise or lower the signal. The gist of the method:
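In this multiplexed cell assay, HepG2 cells bearing transfected cis reporters are dosed for 24 h and reporter mRNA is read by RT-PCR plus capillary electrophoresis; signal increases and decreases are both scored against DMSO.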

Assay [13] deals with Hepatocyte nuclear factor 6 (Homo sapiens) (UniProt Q9UBC0). The assay can be described thus: ATG_HNF6_CIS: Attagene CIS-FACTORIAL HepG2 Assay for human Hepatocyte Nuclear Factor 6 (HNF6) (AID 2282952). The conditions noted are these: HepG2 Attagene cis-factorial HNF6 reporter transcription; actives raise or lower the signal. The gist of the method:
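Multiplexed mRNA reporter assay in transfected HepG2; 24 h dosing; RT-PCR plus capillary electrophoresis fluorescence; DMSO-referenced bidirectional curve fitting.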

A short description of assay [14]: ATG_MRE_CIS: Attagene CIS-FACTORIAL HepG2 Assay for human Metal Responsive Element (MRE) (AID 2282954). The conditions noted are these: HepG2 MRE cis-reporter transcription, Attagene multiplex; actives raise or lower the signal. The gist of the method:
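HepG2 cells transiently transfected with cis-element-driven reporter units; mRNA measured 24 h after dosing. Reporter transcripts quantified by RT-PCR, FAM labelling, HpaI digestion and capillary electrophoresis; bidirectional fit versus DMSO.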

The nature of assay [15]: ATG_PBREM_CIS: Attagene CIS-FACTORIAL HepG2 Assay for human Phenobarbital-responsive Enhancer Module (PBREM) (AID 2282955). The conditions noted are these: HepG2 PBREM cis-reporter, Attagene multiplexed transcription; actives raise or lower the signal. The method, boiled down:
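After a 24 h incubation with test chemical, transfected HepG2 cells yield total RNA; reporter-specific RT-PCR products are fluorescently labelled, HpaI-digested and resolved by capillary electrophoresis against ROX size standards.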

In assay [16] the target is Paired box protein Pax-6 (Homo sapiens) (UniProt P26367). The assay can be described thus: ATG_Pax6_CIS: Attagene CIS-FACTORIAL HepG2 Assay for human Paired Box 6 (PAX6) (AID 2282956). The conditions noted are these: HepG2 CIS-FACTORIAL PAX6 reporter transcription, RNA readout; actives raise or lower the signal. The method, boiled down: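 HepG2 cells transiently transfected with multiplexed cis-promoter reporter units (endogenous TF activity) were dosed for 24 h. Reporter mRNA was quantified by RT-PCR, 6-FAM labeling, HpaI digestion and capillary electrophoresis; bidirectional fitting versus DMSO baseline.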
Sequence of Paired box protein Pax-6 (Homo sapiens) (P26367 whole entry, looked up): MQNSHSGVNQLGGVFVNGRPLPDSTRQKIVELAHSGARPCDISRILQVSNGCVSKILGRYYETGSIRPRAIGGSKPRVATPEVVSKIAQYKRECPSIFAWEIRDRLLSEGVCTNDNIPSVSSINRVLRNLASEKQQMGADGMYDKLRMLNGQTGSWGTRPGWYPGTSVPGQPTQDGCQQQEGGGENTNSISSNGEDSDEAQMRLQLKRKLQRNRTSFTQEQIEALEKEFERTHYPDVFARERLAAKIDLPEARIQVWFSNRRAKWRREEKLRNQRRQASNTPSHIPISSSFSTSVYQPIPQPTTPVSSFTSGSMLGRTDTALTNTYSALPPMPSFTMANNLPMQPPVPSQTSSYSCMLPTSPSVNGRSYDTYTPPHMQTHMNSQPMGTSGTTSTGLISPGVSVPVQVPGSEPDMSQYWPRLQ

Assay [17] deals with Hepatocyte nuclear factor 3-beta (Homo sapiens) (UniProt Q9Y261). Put plainly: ATG_FoxA2_CIS: Attagene CIS-FACTORIAL HepG2 Assay for human Forkhead box A2 (FOXA2) (AID 2282942). The conditions noted are these: HepG2 cis-reporter transcription factor activity, 24 h; actives raise or lower the signal. The gist of the method: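 In transiently transfected human HepG2 cells, promoter-driven reporter mRNA levels after 24 h chemical exposure are determined via RT-PCR with capillary electrophoresis. DMSO serves as baseline for bidirectional fitting.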
Sequence of Hepatocyte nuclear factor 3-beta (Homo sapiens) (Q9Y261 whole entry, looked up): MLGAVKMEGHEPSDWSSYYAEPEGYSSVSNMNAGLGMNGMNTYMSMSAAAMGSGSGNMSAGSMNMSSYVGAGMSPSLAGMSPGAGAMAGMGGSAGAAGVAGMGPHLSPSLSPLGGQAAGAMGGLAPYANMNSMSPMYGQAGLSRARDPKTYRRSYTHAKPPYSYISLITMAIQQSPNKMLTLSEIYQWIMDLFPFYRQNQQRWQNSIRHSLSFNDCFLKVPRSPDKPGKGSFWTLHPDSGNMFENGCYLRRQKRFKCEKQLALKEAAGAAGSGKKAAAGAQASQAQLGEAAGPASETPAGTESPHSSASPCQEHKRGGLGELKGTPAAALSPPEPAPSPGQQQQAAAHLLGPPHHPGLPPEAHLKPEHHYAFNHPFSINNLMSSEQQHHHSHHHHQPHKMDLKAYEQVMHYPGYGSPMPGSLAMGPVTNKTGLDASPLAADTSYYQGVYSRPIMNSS

Assay [18] can be described thus: ATG_GRE_CIS: Attagene CIS-FACTORIAL HepG2 Assay for human Glucocorticoid Response Elements (GRE) (AID 2282947). The conditions noted are these: HepG2 GRE cis-reporter, Attagene multiplex mRNA; actives raise or lower the signal. The gist of the method:
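Transiently transfected HepG2 cells carrying GRE cis-reporter units (endogenous TF activity) dosed 24 h; reporter mRNA quantified by RT-PCR, 6-FAM labelling, HpaI digestion and capillary electrophoresis. Bidirectional fit versus DMSO baseline.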

The nature of assay [19]: ATG_ISRE_CIS: Attagene CIS-FACTORIAL HepG2 Assay for human Interferon Regulatory Factor 1 (IRF1) binding to an Interferon-Stimulated Response Element (ISRE) (AID 2282948). The conditions noted are these: HepG2 ISRE cis-reporter (Attagene), mRNA transcription readout; actives raise or lower the signal. The method, boiled down: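 HepG2 cells transiently transfected with multiplexed cis-promoter reporter units; after 24 h compound exposure, reporter mRNA quantified by RT-PCR, FAM labelling, HpaI digestion and capillary electrophoresis. Bidirectional fit versus DMSO baseline.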

For assay [20], the target named is Heat shock factor protein 1 (Homo sapiens) (UniProt Q00613). The assay can be described thus: ATG_HSE_CIS: Attagene CIS-FACTORIAL HepG2 Assay for human Heat Shock Transcription Factor 1 (HSE) (AID 2282953). The conditions noted are these: HepG2 HSE cis-reporter, Attagene RNA transcription; actives raise or lower the signal. The gist of the method: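 Endogenous transcription factor activity captured via cis-promoter reporter units transfected into HepG2; treatment lasted 24 h. Fluorescence intensity of reporter fragments analysed with bidirectional curve fitting, DMSO baseline.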
Sequence of Heat shock factor protein 1 (Homo sapiens) (Q00613 whole entry, looked up, the tested form may be a part): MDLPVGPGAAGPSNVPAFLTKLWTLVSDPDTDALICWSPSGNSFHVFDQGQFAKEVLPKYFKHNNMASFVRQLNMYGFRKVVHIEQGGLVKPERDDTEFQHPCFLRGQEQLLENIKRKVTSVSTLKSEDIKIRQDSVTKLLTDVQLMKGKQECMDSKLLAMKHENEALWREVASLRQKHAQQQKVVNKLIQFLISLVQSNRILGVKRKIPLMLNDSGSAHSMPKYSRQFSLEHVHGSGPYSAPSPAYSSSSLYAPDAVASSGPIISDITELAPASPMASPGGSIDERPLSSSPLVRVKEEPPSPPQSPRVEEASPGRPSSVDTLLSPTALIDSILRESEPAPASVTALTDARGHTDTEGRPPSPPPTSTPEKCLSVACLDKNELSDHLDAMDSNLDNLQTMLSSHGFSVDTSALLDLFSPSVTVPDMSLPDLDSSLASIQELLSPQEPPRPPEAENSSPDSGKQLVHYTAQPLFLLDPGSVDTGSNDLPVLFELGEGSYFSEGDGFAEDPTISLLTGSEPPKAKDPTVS

One may read the AC50 as the concentration at which the activity in the assay is half-maximal.

Sequence of Bile acid receptor (Homo sapiens) (Q96RI1 whole entry, looked up): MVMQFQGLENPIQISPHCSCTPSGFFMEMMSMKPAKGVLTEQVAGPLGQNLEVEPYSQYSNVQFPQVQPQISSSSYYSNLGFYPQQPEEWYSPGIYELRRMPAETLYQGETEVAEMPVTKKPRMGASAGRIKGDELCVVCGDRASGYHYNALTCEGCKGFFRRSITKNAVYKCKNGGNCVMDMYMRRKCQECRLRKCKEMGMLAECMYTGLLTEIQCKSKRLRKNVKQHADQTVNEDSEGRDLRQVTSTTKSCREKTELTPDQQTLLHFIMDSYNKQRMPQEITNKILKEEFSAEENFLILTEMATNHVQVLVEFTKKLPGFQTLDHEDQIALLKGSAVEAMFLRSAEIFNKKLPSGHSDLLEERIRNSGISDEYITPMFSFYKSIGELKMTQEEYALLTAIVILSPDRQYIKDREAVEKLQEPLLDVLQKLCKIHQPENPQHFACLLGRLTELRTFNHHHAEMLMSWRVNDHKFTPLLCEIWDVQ
Sequence of Hepatocyte nuclear factor 6 (Homo sapiens) (Q9UBC0 whole entry, looked up): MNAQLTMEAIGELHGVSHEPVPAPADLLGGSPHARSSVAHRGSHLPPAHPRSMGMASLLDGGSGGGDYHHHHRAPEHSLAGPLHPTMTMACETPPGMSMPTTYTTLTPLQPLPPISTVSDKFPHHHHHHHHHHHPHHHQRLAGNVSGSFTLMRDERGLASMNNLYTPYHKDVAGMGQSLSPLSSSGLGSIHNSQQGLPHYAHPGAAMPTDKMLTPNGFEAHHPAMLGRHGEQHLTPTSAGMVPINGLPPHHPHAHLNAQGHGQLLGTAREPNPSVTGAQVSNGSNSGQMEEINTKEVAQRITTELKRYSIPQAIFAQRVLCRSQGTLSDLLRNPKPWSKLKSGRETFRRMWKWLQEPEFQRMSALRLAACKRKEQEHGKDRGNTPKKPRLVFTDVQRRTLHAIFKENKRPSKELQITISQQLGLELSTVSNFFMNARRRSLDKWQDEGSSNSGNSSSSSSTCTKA
Sequence of Hypoxia-inducible factor 1-alpha (Homo sapiens) (Q16665 whole entry, looked up): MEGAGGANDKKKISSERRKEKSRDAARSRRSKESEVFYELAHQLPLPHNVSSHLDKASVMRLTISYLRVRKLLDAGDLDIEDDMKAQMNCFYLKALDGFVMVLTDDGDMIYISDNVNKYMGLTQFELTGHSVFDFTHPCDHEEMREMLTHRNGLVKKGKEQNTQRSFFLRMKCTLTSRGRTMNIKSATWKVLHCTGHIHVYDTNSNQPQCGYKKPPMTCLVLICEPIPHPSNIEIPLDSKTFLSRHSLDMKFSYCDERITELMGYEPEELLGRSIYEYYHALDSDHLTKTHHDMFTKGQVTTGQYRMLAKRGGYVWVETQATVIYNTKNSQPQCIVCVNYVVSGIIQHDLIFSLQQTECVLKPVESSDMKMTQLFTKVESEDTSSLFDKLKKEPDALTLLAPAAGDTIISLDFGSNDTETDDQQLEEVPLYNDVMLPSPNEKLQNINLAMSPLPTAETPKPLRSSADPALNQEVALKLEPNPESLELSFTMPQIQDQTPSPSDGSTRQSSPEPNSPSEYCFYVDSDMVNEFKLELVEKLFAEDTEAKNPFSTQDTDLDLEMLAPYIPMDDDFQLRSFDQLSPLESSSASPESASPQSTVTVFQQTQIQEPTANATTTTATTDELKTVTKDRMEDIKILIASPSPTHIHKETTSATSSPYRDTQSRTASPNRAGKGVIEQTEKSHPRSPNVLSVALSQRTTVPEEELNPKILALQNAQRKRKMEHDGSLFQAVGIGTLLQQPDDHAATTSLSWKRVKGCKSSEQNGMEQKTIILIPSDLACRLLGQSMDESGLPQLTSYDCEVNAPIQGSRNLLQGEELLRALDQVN

Regarding `CC(C)(C)c1ccc(CCOc2ncnc3ccccc23)cc1`, the compound was classed as inactive in assay [1], in [2], in [3], in assay [4], in assay [5] and in assay [6]. Besides, the result in assay [7], in [8], in assay [9], in assay [10], in [11] and in assay [12] was inactive. Further, the call in assay [13], in [14], in assay [15] and in [16] was inactive.

With `C#CCO`, the outcome in assay [1], in assay [2], in [3], in assay [4], in [5] and in assay [17] was inactive. The result in [7], in [8], in assay [18], in assay [19], in assay [10] and in assay [11] was inactive. In addition, the result in assay [12], in assay [13], in [20], in assay [14], in assay [15] and in [16] was inactive.

As for `C=CC(=O)OCC(COC(=O)C=C)(COC(=O)C=C)COC(=O)C=C`, the result in assay [1], in assay [3], in [4], in assay [7], in assay [8] and in assay [18] was inactive. In addition, the compound was called inactive in assay [10], in assay [11], in [12], in assay [13] and in [15]. For the same compound, the AC50 in assay [2] is 8.31 µM (active); in [5], 33.4 µM (active); in assay [9] it was 12.2 µM (active); in assay [19], 5.34 µM (active); in [20], 56.5 µM (active); in assay [14], 8.5 µM (active). In addition, the AC50 in assay [16] is 8.18 µM (active).

Regarding `BrCC(Br)c1ccccc1` (stereo not drawn), the outcome in assay [1], in assay [2], in assay [3], in [4], in assay [5] and in assay [17] was inactive. Also, the compound was called inactive in assay [8], in assay [9], in [18], in [19], in assay [10] and in assay [11]. Also, the compound was classed as inactive in [12], in assay [13], in assay [14] and in assay [16].
